Data: PubChem BioAssay (Tox21)
Results filed as inconclusive are left out. Values without a mark were called inactive. Calls come from the whole dose curve.

Test: qHTS assay to identify small molecule agonists of the AP-1 signaling pathway - cell viability counter screen (AID 1159525); note: nearly all actives have a fitted effect of over 55% in size
Settings: ME-180 (cervical carcinoma) AP-1-bla cells viability, ATP luminescence, 5 h; series mostly up to 76.8 µM; viability change, negative = cytotoxic: at the top concentration
Text: National Center for Advancing Translational Sciences [NCATS]
NIH Chemical Genomics Center [NCGC]
U.S. Environmental Protection Agency [EPA]
National Institutes of Environmental Health Sciences [NIEHS]
National Toxicology Program [NTP]
U.S. Food and Drug Administration [FDA]
Activator protein-1 (AP-1), a transcription factor, plays an important role in tumor genesis by regulating genes involved in cell proliferation, differentiation, apoptosis, and angiogenesis. AP-1 activity is induced by a complex network of signaling pathways that involves extracellular signals, such as growth factors. The AP-1 protein complex formed from c-Fos and c-Jun binding to the AP-1 response element results in transcriptional activation of genes containing such elements within their promoter.
Low molecular weight molecules have been discovered and developed to modulate various components of these signaling pathways, for example, MAP kinase inhibitors. However, many points of pathway modulation remain untested due to the lack of chemical probes making this signaling locus of general interest.
Using a beta-lactamase reporter-gene under control of the AP-1 response element, a cell-based assay [CellSensor(TM) AP-1-bla ME-180 developed by Invitrogen Corp.] was used to measure EGF-induced signaling. The Tox21 10K library compounds were measured for their ability to positively modulate the action of EC50 EGF on reporter gene activity. Compounds were screened in a 15-pt titration series in 1536-well format. The cytotoxicity of the Tox21 compound library against this cell line was tested in parallel by measuring the intra cellular ATP content in the same wells.
Tox21 Assay Protocol Summary:
2500 cells/5uL in Opti-MEM medium containing 0.5% dialyzed FBS, 0.1 mM NEAA, 1 mM sodium pyruvate and 10 mM HEPES was dispensed into 1536-well black wall/clear bottom plates using a Multidrop dispenser and cells were cultured at 37 degrees Celsius overnight. Next day 23 nL of compounds dissolved in DMSO, positive controls or DMSO were delivered to each well using a pin tool. The plates were incubated at 37 degrees Celsius for 5 hours. 1 uL of LiveBLAzerTM B/G FRET substrate (Solution A+B+C+D) was added to each well using a Flying Reagent Dispenser. After incubated at room temperature for 2.5 hours the plates were measured on an EnVision plate reader at Excitation 405nm, Emission1=460nm and Emission 2=530nm. The %Activity was determined from the ratio of 460nm/530nm.
After the plates were read for Beta-Lactamase assay on Envision; 3 ul Cell Titer Glo (Promega) was added to measure the cytotoxicity and the plates were then incubated at RT in dark for 30 min. The luminescence was read on ViewLux (Perkin Elmer, Shelton, CT) using 6 sec exposure. ViewLux data was expressed as relative luminescence units.
For primary data analysis, raw plate reads for each titration point were first normalized relative to […] EGF control (100%) and DMSO only wells (basal, 0%).
For primary data analysis for viability assay, raw plate reads for each titration point were first normalized Tetra n-octyl ammonium bromide control (-100%) and DMSO (control, 100%).
In the case of Clc1ccccc1N1CCNCC1, the “viability change, negative = cytotoxic” value is reported as 4.4% [at 35.3 µM]. In the case of O=[N+]([O-])c1ccc(CBr)cc1, the “viability change, negative = cytotoxic” value is reported as 3.01%. With O=C(O)c1cccc(Cl)c1 the “viability change, negative = cytotoxic” value was -1.21%. With CCC(=O)c1ccccc1 the “viability change, negative = cytotoxic” value was 0.108%. With CNNC the “viability change, negative = cytotoxic” value was 1.06%. For Cc1cccc(C#N)c1, the “viability change, negative = cytotoxic” value was 3.68%. In the case of Nc1c(Br)cc([N+](=O)[O-])cc1[N+](=O)[O-], the “viability change, negative = cytotoxic” value is reported as 2.05%. With C(CCOCC1CO1)COCC1CO1 (stereo not given) the “viability change, negative = cytotoxic” value was 0.0632%. For c1coc(-c2nc3ccccc3[nH]2)c1, the “viability change, negative = cytotoxic” value was -11.8%. With Cc1ncsc1CCCl the “viability change, negative = cytotoxic” value was -1.62% [at 35.3 µM]. With CC(C1CC1)C(O)(Cn1cncn1)c1ccc(Cl)cc1 (stereo not given) the “viability change, negative = cytotoxic” value was -7.89%. With CCC(C)n1c(=O)[nH]c(C)c(Br)c1=O (stereo not given) the “viability change, negative = cytotoxic” value was -9.54%. In the case of CC(C)NCC(O)c1ccc(N)c(C#N)c1 (stereo not given), the “viability change, negative = cytotoxic” value is reported as 1.05% [at 35.3 µM]. With O=C(O)c1ccc2[nH]cc(CCCCN3CC=C(c4ccccc4)CC3)c2c1 the “viability change, negative = cytotoxic” value was -0.0459% [at 35.3 µM]. With COP(N)(=S)Oc1ccccc1C(=O)OC(C)C (stereo not given) the “viability change, negative = cytotoxic” value was 2.49%. In the case of COC(=O)c1c(C(F)F)nc(C(F)(F)F)c(C2=NCCS2)c1CC(C)C, the “viability change, negative = cytotoxic” value is reported as -6.51%. For C[C@@H]1CN(C2CCC(C#N)(c3ccc(F)cc3)CC2)CC[C@]1(C(=O)O)c1ccccc1 (stereo not given in full), the “viability change, negative = cytotoxic” value was 2.35% [at 35.3 µM]. For CCN(CC)C(=O)[C@@H]1C=C2c3cccc4[nH]cc(c34)C[C@H]2N(C)C1, the “viability change, negative = cytotoxic” value was -11.3% [at 200 µM]. For CC1(C)CON(Cc2ccccc2Cl)C1=O, the “viability change, negative = cytotoxic” value was -5.46%. In the case of CCCCOC(=O)c1ccccc1C(=O)O, the “viability change, negative = cytotoxic” value is reported as -1.23%. For CCC(Cl)[N+](=O)[O-] (stereo not given), the “viability change, negative = cytotoxic” value was 2.66%. For N#CCCC#N, the “viability change, negative = cytotoxic” value was -16.1%. For ClCC(Cl)Cl, the “viability change, negative = cytotoxic” value was -2.91%. With Cc1cc(C)c(C(=O)P(=O)(C(=O)c2c(C)cc(C)cc2C)c2ccccc2)c(C)c1 the “viability change, negative = cytotoxic” value was -7.48%. For COP(=S)(OC)Oc1ccc(S(N)(=O)=O)cc1, the “viability change, negative = cytotoxic” value was -0.637% [at 35.3 µM]. In the case of CC(C)(C)C(=O)C(Oc1ccc(Cl)cc1)n1cncn1 (stereo not given), the “viability change, negative = cytotoxic” value is reported as -6.19%. In the case of CCS(=O)(=O)CCSP(=O)(OC)OC, the “viability change, negative = cytotoxic” value is reported as 0.614%. For N#CC(Cl)(Cl)Cl, the “viability change, negative = cytotoxic” value was 7.12%. For Clc1cccc(N2CCNCC2)c1, the “viability change, negative = cytotoxic” value was 1.13% [at 35.3 µM]. With CC(C(=O)c1ccccc1)N(C)C (stereo not given) the “viability change, negative = cytotoxic” value was 0.33% [at 35.3 µM]. In the case of COC(=O)C1=CCCN(C)C1, the “viability change, negative = cytotoxic” value is reported as 4.78% [at 35.3 µM]. With Fc1ccc(C2(Cn3cncn3)OC2c2ccccc2Cl)cc1 (stereo not given) the “viability change, negative = cytotoxic” value was -10.7%. For ClC(Cl)C(Cl)Cl, the “viability change, negative = cytotoxic” value was 5.2%. For Cc1ccccc1CO[C@@H]1C[C@@]2(C(C)C)CC[C@]1(C)O2, the “viability change, negative = cytotoxic” value was -8.96%. For COc1cc(C[C@@H](C)N)c(OC)cc1C, the “viability change, negative = cytotoxic” value was 1.23%. With CC(C)CP(=S)(S)CC(C)C the “viability change, negative = cytotoxic” value was 3.25%. With CC(=O)Nc1cc([As](=O)(O)O)ccc1O the “viability change, negative = cytotoxic” value was -1.62% [at 35.3 µM]. For COc1cccc(C(=O)NN(C(=O)c2cc(C)cc(C)c2)C(C)(C)C)c1C, the “viability change, negative = cytotoxic” value was -9.9%. With NC1=NC(=O)C(c2ccccc2)O1 (stereo not given) the “viability change, negative = cytotoxic” value was 1.09% [at 35.3 µM]. For CCC#N, the “viability change, negative = cytotoxic” value was 2.7%.
